The list is not random: actives were taken first. Their share in the collection is about 12%.
JMJD2A Tudor = JMJD2A Tudor domain (human) inhibition; AID 504339; 4.4% of 390,000 active; Potency, µM (series often up to 114 µM), for the others: at the highest dose activity change, negative = inhibition, actives largely listed as inhibitors; AlphaScreen JMJD2A-Tudor / H3K4me3 peptide binding; note: % is set by controls: 0 for no effect and ±100 for the full control effect; nearly all actives have a fitted effect of over 50% in size
Sfp inh = Sfp phosphopantetheinyl transferase inhibition. Q9F4F7. Biochemical Sfp PPTase activity, qHTS. 3.5% of 310,000 active. Potency, µM, for the others: largest response in the series, negative = inhibition, hits mostly inhibitors;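 note: the enzyme is Sfp with the accession as filed and its product quenches rhodamine fluorescence; 0% = enzyme reaction without inhibitor and -100% = no enzyme wells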
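Fluorescence-quenching assay: 15 nM Sfp-PPTase preincubated 15 min at room temperature with compound, then 5 uM rhodamine-CoA and 12.5 uM BHQ-2-labelled YbbR peptide added. Fluorescence (ex 525/em 598 nm) read at start and after 30 min; difference gives rate.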
G9a block = blocks human histone lysine methyltransferase G9a | Q96KQ7 | G9a H3K9 monomethylation, AlphaScreen, 2 h | Potency, µM (series often up to 102 µM), for inactives: top-dose activity, negative = inhibition, hits mostly inhibitors | 8.8% of 350,000 active; note: % is set by controls: 0 for no effect and ±100 for the full control effect; nearly all actives have a fitted effect of over 75% in size
Target sequence (Q96KQ7 913-1193 limits assumed): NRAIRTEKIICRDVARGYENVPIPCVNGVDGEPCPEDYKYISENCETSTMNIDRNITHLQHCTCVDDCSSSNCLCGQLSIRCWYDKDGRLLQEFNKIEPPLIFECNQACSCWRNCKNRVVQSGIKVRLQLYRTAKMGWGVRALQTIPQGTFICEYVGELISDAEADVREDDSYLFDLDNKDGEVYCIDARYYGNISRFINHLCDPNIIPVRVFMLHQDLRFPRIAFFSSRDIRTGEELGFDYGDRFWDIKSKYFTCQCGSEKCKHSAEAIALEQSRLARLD
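Quantitative HTS format: methyltransferase activity on a biotin-tagged H3K9 peptide is measured by AlphaScreen, using a rabbit anti-monomethyl-H3K9 antibody with streptavidin donor and anti-IgG acceptor beads. Final levels are 20 nM enzyme, 500 nM peptide, 20 uM SAM; 2 h RT.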
PLK1 PBD inh = PLK1 (human) polo-box domain binding inhibition; AID 720504; Plk1 PBD binding of FITC phosphopeptide, fluorescence polarization; 2.8% of 360,000 active; Potency, µM, without a hit: max response, negative = inhibition, hits mostly inhibitors; P53350; note: series mostly up to about 57 µM; % is set by controls: 0 for no effect and ±100 for the full control effect; nearly all actives have a fitted effect of over 65% in size
BAZ2B inh = BAZ2B (human) inhibition; Q9UIF8; AlphaScreen BAZ2B-H3K14Ac peptide displacement; Potency, µM (series often up to 114 µM), for inactives: at the top dose activity change, negative = inhibition, actives largely listed as inhibitors; 4.4% of 360,000 active; note: % is set by controls: 0 for no effect and ±100 for the full control effect; nearly all actives have a fitted effect of over 60% in size
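Compounds, titrated to a top concentration of 110 uM, were incubated 30 min at room temperature with preformed BAZ2B/acetyl-K14 H3 peptide complex (50 nM each). Proximity signal was measured by AlphaScreen after 20 min with beads.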
HP1b chromo inh = inhibitors of HP1-beta chromodomain binding to methylated histone tails; AlphaScreen HP1-beta / biotin-H3K9me3 peptide binding; Potency, µM (doses to about 114 µM), inactives show top-dose activity change, negative = inhibition, hits mostly inhibitors; 0.56% of 390,000 active; AID 540317; note: nearly all actives have a fitted effect of over 70% in size
Target sequence (P83916 whole entry, looked up): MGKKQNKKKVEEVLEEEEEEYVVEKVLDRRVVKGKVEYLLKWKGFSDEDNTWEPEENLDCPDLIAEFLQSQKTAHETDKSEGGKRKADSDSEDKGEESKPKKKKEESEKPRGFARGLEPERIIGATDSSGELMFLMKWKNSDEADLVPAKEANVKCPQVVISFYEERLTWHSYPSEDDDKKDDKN
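AlphaScreen: HP1-beta (50 nM) preformed 30 min with biotin-H3(1-18)K9me3 peptide (50 nM) in PBS pH 7.4, 0.01% Tween-20. Compound added for 30 min at RT, then streptavidin donor/nickel chelate acceptor beads (10 ug/mL) for 30 min.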
Numbers without * were called inactive; ! = repeats disagree; [ ] = dose if it differs, or a comment. Calls come from the whole dose curve; as a rule, active = well fitted curve in the direction sought with a large enough effect; inconclusive = small, poorly fitted or top-dose-only effect, or another doubt; inactive = no such curve, though single readings can be large; an effect the other way counts as inactive or inconclusive. Potency is the fitted concentration of half-maximal effect.

What do the screens show for `O=C(OCC(=O)N1CCN(c2ccccc2)CC1)c1cc(F)c(F)cc1Cl`?
PLK1 PBD inh: 1%

How did CC1Sc2ccc(S(=O)(=O)CCC(=O)N3CCc4ccccc43)cc2NC1=O (centres undefined) do in these assays?
JMJD2A Tudor: 25µM*; Sfp inh: 10%; G9a block: -1%; PLK1 PBD inh: 30µM*; BAZ2B inh: -22%; HP1b chromo inh: -4%

What do the screens show for `O=C(Nc1ccc(N2CCOCC2)cc1)C1=NN(c2ccccc2)C(=O)CC1`?
JMJD2A Tudor: -19%; G9a block: 45µM*; PLK1 PBD inh: -3%; BAZ2B inh: -34%; HP1b chromo inh: 8%

Results for CCOC(=O)C1=C(C)NC(C)=C(C(=O)OCC)C1c1ccc(OC)c(OC)c1 ?
PLK1 PBD inh: -8%

Results for Cc1nc(SCC(=O)N(C)Cc2ccco2)c2c(C)c(C)sc2n1 ?
JMJD2A Tudor: -28%[57.1 µM]; Sfp inh: -12%; G9a block: 50µM*; PLK1 PBD inh: inconclusive; BAZ2B inh: -26%; HP1b chromo inh: 24%

What do the screens show for `CCN(CC)CCN1C(=O)C(O)=C(C(=O)c2ccco2)C1c1ccccn1` (centres undefined)?
JMJD2A Tudor: 89µM*; Sfp inh: -25%; G9a block: 11µM*; PLK1 PBD inh: -24%; BAZ2B inh: inconclusive; HP1b chromo inh: 46%

What do the screens show for `CC1(C(=O)NS(=O)(=O)c2cccc(Cl)c2)CCN1C(=O)Cc1ccc(-c2ccccc2)cc1` (centres undefined)?
PLK1 PBD inh: -14%

How did O=C(Nc1ccc(Cl)cc1Cl)c1cc(S(=O)(=O)N2CCc3ccccc32)ccc1F do in these assays?
JMJD2A Tudor: -17%; G9a block: -5%[59 µM]; BAZ2B inh: -3%; HP1b chromo inh: -3%

Results for COC(=O)CCCC[C@H]1SC[C@H]2NC(=O)N[C@]21O ?
Sfp inh: 40µM*; G9a block: 2.2µM*; BAZ2B inh: 0.89µM*

What do the screens show for `Cc1ccc(C)c(Cn2c3ccccc3c3cnn(CC(=O)NCCC4=CCCCC4)c(=O)c32)c1`?
JMJD2A Tudor: -9%; G9a block: -10%[59 µM]; BAZ2B inh: -33%; HP1b chromo inh: 5%

Results for CCOc1ccc(OCCOCCn2c(-c3ccc(Cl)cc3)nc3ccccc3c2=O)cc1 ?
JMJD2A Tudor: 15%; G9a block: 24%[59 µM]; BAZ2B inh: 22%; HP1b chromo inh: 43%

What do the screens show for `CCN(CC)CCNC(=O)c1ccc(CSc2nc3ccncc3n2Cc2cccc(F)c2)cc1`?
JMJD2A Tudor: 1%; G9a block: -5%[59 µM]; BAZ2B inh: 5%; HP1b chromo inh: 29%

What do the screens show for `COC(=O)C1SCC2C(=O)N(Cc3ccc(Cl)cc3)CC(=O)N21` (centres undefined)?
JMJD2A Tudor: 0%[57.1 µM]; Sfp inh: 9%; G9a block: -16%; PLK1 PBD inh: -6%; BAZ2B inh: -2%; HP1b chromo inh: 51%

Results for CCN1CCc2c(sc(N)c2C#N)C1 ?
JMJD2A Tudor: -16%[11.4 µM]; Sfp inh: -18%; G9a block: 7%[12.7 µM]; PLK1 PBD inh: -21%; BAZ2B inh: 1%; HP1b chromo inh: 20%

How did CCN(CC)P1(=O)OC(c2cc(OC)c(OC)c(OC)c2)=Nc2c1c(C)nn2-c1ccccc1 (centres undefined) do in these assays?
JMJD2A Tudor: -20%; Sfp inh: 7%; G9a block: 50µM*; PLK1 PBD inh: -19%; BAZ2B inh: inconclusive; HP1b chromo inh: 10%

Results for Cc1nc2ccccc2oc1=O ?
Sfp inh: -3%

Results for Cc1onc(-c2c(F)cccc2Cl)c1C(=O)Nc1sc2c(c1C(N)=O)CCC2 ?
JMJD2A Tudor: -9%; Sfp inh: -7%; G9a block: 50µM*; PLK1 PBD inh: -6%; BAZ2B inh: 2%; HP1b chromo inh: 3%

Results for CC(C)(C)OC(=O)N1CCC(NC(=O)c2nc[nH]c2C(=O)N2CCN(C(=O)OC(C)(C)C)CC2)CC1 ?
JMJD2A Tudor: -29%; G9a block: -5%[2.33 µM]; PLK1 PBD inh: 1%; BAZ2B inh: 0%; HP1b chromo inh: 16%

How did Cc1ccc(-n2sc3ccccc3c2=O)cc1S(=O)(=O)N1CCCCC1 do in these assays?
JMJD2A Tudor: 7.9µM*; Sfp inh: 1.6µM*; G9a block: 0.89µM*; PLK1 PBD inh: 0.84µM*; BAZ2B inh: 5.6µM*; HP1b chromo inh: inconclusive

What do the screens show for `CCOC(=O)c1c(C)oc2c1c(C(c1cccnc1)N1CCCCC1)c(O)c1ccccc12` (centres undefined)?
JMJD2A Tudor: inconclusive; Sfp inh: -19%; G9a block: inconclusive; PLK1 PBD inh: 12µM*; BAZ2B inh: inconclusive; HP1b chromo inh: -6%

Results for NCCCNCCCCNCCCN ?
JMJD2A Tudor: -20%; Sfp inh: inconclusive; G9a block: 13µM*!; PLK1 PBD inh: -1%; HP1b chromo inh: 13%

What do the screens show for `COc1ccc(C2Nc3ccccc3C(=O)N2Cc2ccco2)cc1COc1c(C)cccc1C` (centres undefined)?
JMJD2A Tudor: inconclusive; HP1b chromo inh: 38%

What do the screens show for `O=C(Nc1cc(-c2nc3ccccc3s2)ccc1Cl)c1cc2ccccc2o1`?
JMJD2A Tudor: -6%; G9a block: 35%[59 µM]; BAZ2B inh: 32%; HP1b chromo inh: 30%

Results for CCOc1ccccc1N1CCN(c2nc3ccccc3nc2C(C#N)C(=O)OC)CC1 (centres undefined) ?
JMJD2A Tudor: -14%; Sfp inh: -1%; PLK1 PBD inh: -1%; BAZ2B inh: -38%; HP1b chromo inh: 7%

Results for Brc1ccc(-c2csc(/N=C/N3CCOCC3)n2)cc1 ?
JMJD2A Tudor: -19%; Sfp inh: 6%; G9a block: 50µM*; PLK1 PBD inh: -3%; BAZ2B inh: -39%; HP1b chromo inh: 3%

What do the screens show for `CCCOc1ccc(Cl)cc1CN1CCOCC1`?
JMJD2A Tudor: inconclusive; Sfp inh: -8%; G9a block: -17%[59 µM]; PLK1 PBD inh: 1%; BAZ2B inh: 2%; HP1b chromo inh: 33%

How did CCCN1C(=O)C2C(C(=O)Nc3cccc(OC)c3)C3C=CC2(O3)C1C(=O)NC1CCCCC1 (centres undefined) do in these assays?
JMJD2A Tudor: -6%; Sfp inh: 23%; G9a block: -2%[59 µM]; PLK1 PBD inh: -7%; BAZ2B inh: 0%; HP1b chromo inh: 16%

What do the screens show for `COc1ccc(/C(O)=C2/C(=O)C(=O)N(c3ccccn3)C2c2ccc(OC)cc2)cc1` (centres undefined)?
JMJD2A Tudor: -19%; Sfp inh: 16%; G9a block: inconclusive; PLK1 PBD inh: -2%; BAZ2B inh: -17%; HP1b chromo inh: 20%

Results for O=C1NC(c2ccc(Br)cc2)Nc2sc3c(c21)CCC3 (centres undefined) ?
JMJD2A Tudor: inconclusive; Sfp inh: 40µM*; G9a block: inconclusive; PLK1 PBD inh: inconclusive; BAZ2B inh: -26%; HP1b chromo inh: -7%
